# Data taken from PubChem BioAssay (NCI).
# The panel holds about 83,000 compounds, 20% with a hit somewhere; the sample as a whole holds those more often.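 In brief: 96-well plates, 48 h treatment, single concentration, percent growth endpoint.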 Values without a mark were called inactive. The source made the active and inactive calls. Rule for the calls: active = growth percent below 10; inactive = the rest.
# What was measured:
# Experiment in all cases: NCI-60 one-dose screen, 48 h (100 = growth as untreated, 0 = no growth, -100 = all killed)
# Details in all cases: 10 µM unless noted
# SK-MEL-2 melanoma = tested on: SK-MEL-2 melanoma
# EKVX NSCLC = tested on: EKVX NSCLC
# SN12C renal = tested on: SN12C renal
# UO-31 renal = tested on: UO-31 renal
# TK-10 renal = tested on: TK-10 renal
# A498 renal = tested on: A498 renal
# CCRF-CEM leukemia = tested on: CCRF-CEM leukemia
# MOLT-4 leukemia = tested on: MOLT-4 leukemia
# SR leukemia = tested on: SR leukemia
# RPMI-8226 leukemia = tested on: RPMI-8226 leukemia
# OVCAR-8 ovarian = tested on: OVCAR-8 ovarian
# OVCAR-5 ovarian = tested on: OVCAR-5 ovarian
# OVCAR-4 ovarian = tested on: OVCAR-4 ovarian
# SK-OV-3 ovarian = tested on: SK-OV-3 ovarian
# IGROV1 ovarian = tested on: IGROV1 ovarian
# OVCAR-3 ovarian = tested on: OVCAR-3 ovarian
# HS 578T breast = tested on: HS 578T breast
# NCI/ADR-RES ovarian = tested on: NCI/ADR-RES ovarian
# T-47D breast = tested on: T-47D breast
# ACHN renal = tested on: ACHN renal
Compound,growth (SK-MEL-2 melanoma),growth (EKVX NSCLC),growth (SN12C renal),growth (UO-31 renal),growth (TK-10 renal),growth (A498 renal),growth (CCRF-CEM leukemia),growth (MOLT-4 leukemia),growth (SR leukemia),growth (RPMI-8226 leukemia),growth (OVCAR-8 ovarian),growth (OVCAR-5 ovarian),growth (OVCAR-4 ovarian),growth (SK-OV-3 ovarian),growth (IGROV1 ovarian),growth (OVCAR-3 ovarian),growth (HS 578T breast),growth (NCI/ADR-RES ovarian),growth (T-47D breast),growth (ACHN renal) [%]
C#CCOC(=O)[C@]1(C)CCC[C@]2(C)[C@H]3C[C@H]4C(C(C)C)=C[C@]3(CC[C@H]21)[C@@H]1C(=O)CCC(=O)[C@@H]14,88.2%,76.1%,86.8%,74.7%,90.7%,66.5%,67.1%,73.5%,64.9%,67.9%,90.5%,93.8%,73.9%,78.9%,78.3%,95%,80.8%,81.5%,66.7%,–
Nc1ccc(C2=NN(C(=O)c3cc(-c4ccc(Cl)cc4)nc4ccccc34)C(c3ccccc3)C2)cc1 (stereo not drawn),37.1%,40.4%,51.2%,49.5%,58.5%,30%,24.1%,41.2%,25.9%,8.12% (active),37.5%,73.4%,63.1%,24.6%,50.9%,3.55% (active),29.4%,12.7%,30.8%,–
Nc1c(C(=O)Nc2ccccc2)sc2nc3c(cc12)CN(C(=O)OCc1ccccc1)CC3,31.8%,69.6%,66%,67.5%,98.8%,44.6%,31.8%,37.8%,25.1%,53.1%,68.9%,91.7%,75.4%,43.7%,56.4%,16%,53.5%,45.6%,68.2%,–
COc1cc(-c2csc(NC(=O)Nc3ccc(Cl)cc3)n2)cc(OC)c1OC,29.3%,26%,27.5%,16.9%,26.6%,21.7%,6.31% (active),-17% (active),33.7%,8.27% (active),10.4%,76.9%,9.02% (active),53.5%,42.6%,19.4%,58.9%,7% (active),-7.45% (active),–
COC(=O)CCc1cc(O)c2c(c1)[C@@H](C(=O)OC)[C@H](c1ccc(O)c(O)c1)O2,47.8%,87.7%,95.1%,67.7%,90.6%,98%,53.6%,47.7%,36%,80.5%,90.6%,98.3%,83%,97.4%,88.1%,27.5%,74.3%,87.8%,66%,–
COc1ccc(C(C)c2cc(OC)c(OC)c(OC)c2)cc1 (stereo not drawn),33.6%,35.8%,39.1%,47.3%,67.5%,15.7%,18.5%,9.71% (active),13.3%,15.3%,10.9%,50.3%,34.3%,33.2%,28.5%,-14.1% (active),37.5%,13.8%,63.1%,–
Nc1cc(N)nc(SCC(=O)O)n1,99.7%,106%,103%,–,98.2%,89.4%,96.2%,103%,92.3%,102%,100%,107%,106%,105%,106%,111%,99.6%,104%,105%,109
C=C(C)[C@@H]1CC[C@]2(C(=O)N3CCN(C)CC3)CC[C@]3(C)[C@H](CC[C@@H]4[C@@]5(C)C/C(=C/c6ccco6)C(=O)C(C)(C)[C@@H]5CC[C@]43C)[C@@H]12,83.7%,68.2%,64.9%,60.5%,98.8%,97.5%,50.1%,28.6%,-21.9% (active),33.7%,70.7%,83.2%,71.7%,71.3%,90.1%,–,66.4%,69.8%,72.7%,–
O=C(Nc1ccc(N=Cc2ccccc2O)cc1)NC1C=c2ccccc2=CC1 (stereo not drawn),102%,106%,102%,81.9%,111%,83.5%,81%,93%,95.1%,94%,95.9%,103%,116%,103%,108%,99.1%,102%,101%,91.3%,–
CCN1CCN(c2ccc(NC(=O)Nc3nc4ccc(-c5ccccc5OC)cc4s3)cc2)CC1,-65.5% (active),-68.4% (active),-82.1% (active),-91.6% (active),-48% (active),70.2%,-17.3% (active),-51.7% (active),-38% (active),-33% (active),-52.5% (active),-11.5% (active),-76.1% (active),-12.5% (active),-71.3% (active),-90.5% (active),-23.2% (active),-67.3% (active),-45.4% (active),–
C=C1C(=O)O[C@H]2[C@H]1CC/C(COC(=O)c1cccnc1)=C\CC[C@@]1(C)O[C@@H]21,88.3%,71.8%,51.8%,69.9%,63.1%,102%,3.51% (active),71.5%,21%,28.5%,86.4%,73.8%,70%,86.1%,64.8%,26.4%,89.9%,93.5%,55.7%,–
CNCc1cccc2c1OCCOCCOCCN(CCN1CCOCC1)S(=O)(=O)c1ccc(cc1)-c1cnc(N)c(n1)C(=O)N2,60.9%,74.8%,68.4%,55.6%,43.9%,44.4%,18%,-1.99% (active),7.93% (active),54.8%,62.2%,119%,54.8%,17.3%,47.9%,49.4%,47.5%,108%,101%,–
O=C1Nc2ccccc2C12C=C(c1ccccc1)Nc1c2c(-c2ccccc2)nn1-c1ccccc1 (stereo not drawn),80.1%,53.2%,76.5%,62.9%,87.8%,75.6%,25.9%,16.4%,38%,40.8%,46.6%,73%,78%,87%,67.9%,70.3%,78.9%,66.2%,61.7%,–
COc1ccc(-c2nnc(N3CCN(C(=O)CN4CCN(c5ccccc5)CC4)CC3)nc2-c2ccc(OC)cc2)cc1,38.1%,13%,7.79% (active),26.9%,55.3%,48%,9.28% (active),-25.7% (active),-32.5% (active),-58.3% (active),42%,78.6%,24.4%,74.4%,34.3%,33.8%,55.4%,42.1%,16.8%,–
O=C(O)c1ccc(-n2cc(/C=N/Nc3ccc(Cl)cc3Cl)c(-c3ccccc3)n2)cc1,91.6%,77%,102%,67.5%,109%,108%,93.8%,88.9%,86.2%,83.2%,98.6%,107%,87.3%,89.4%,89%,88.7%,107%,92.3%,70.7%,–
COc1cc(C(C)c2ccc3c(ccn3C)c2)cc(OC)c1OC (stereo not drawn),30.5%,34.9%,32.6%,35.2%,71.3%,8.95% (active),16.3%,12.6%,13.8%,15.8%,11.5%,63.1%,37.5%,17.7%,18.8%,-16.4% (active),35.1%,13%,57.3%,–
C#C[C@@]1(O)[C@@H](CO)O[C@@H](n2cc(Cl)c3c(N)ncnc32)[C@@H]1O,-20.6% (active),-32.4% (active),1.7% (active),-60.1% (active),-3.3% (active),-68.8% (active),5.93% (active),1.07% (active),0.983% (active),-5.63% (active),-23% (active),16.1%,-4.32% (active),-10.3% (active),-17.5% (active),-10.1% (active),5.45% (active),-1.89% (active),-12.9% (active),–
NC(=O)c1ccc2nc3c(n2c1)C(=O)C(=O)c1ccccc1-3,-71.2% (active),-76% (active),-83.3% (active),-99.7% (active),-72.9% (active),-58.6% (active),-1.51% (active),-37.8% (active),-4.89% (active),-28.1% (active),-61.2% (active),-86.4% (active),-97.3% (active),-89.2% (active),-48.8% (active),-99.2% (active),-6.37% (active),-1.27% (active),-46.2% (active),–
NC(N)=NC(N)=Nc1cc2ccccc2c2ccccc12,5.61% (active),58%,35.4%,32.6%,20.8%,26%,38.6%,9.61% (active),-2.98% (active),-15.4% (active),45%,57.3%,45.8%,59.8%,17.2%,63.2%,46.5%,80.4%,30.2%,–
COc1ccc(-c2[nH]c3ccccc3c2C=C(C#N)C#N)cc1,-14.5% (active),12.4%,44.6%,59.1%,35.5%,-7.34% (active),-5.77% (active),-14.2% (active),-27.8% (active),-43.8% (active),–,26.7%,33.2%,28.7%,12.3%,-6.19% (active),16.4%,–,51.5%,43
O=C(NC[C@H](O)CN1CCc2ccccc2C1)c1cc(NC2COC2)ncn1,94.4%,111%,95.5%,78.2%,96.4%,116%,98.3%,88%,97.2%,107%,97.3%,96.4%,91.5%,107%,76.9%,104%,122%,98.4%,83.4%,–
O=C1C(Cl)=C(NCCCN(CCCNC2=C(Cl)C(=O)c3ccccc3C2=O)C2=C(Cl)C(=O)c3ccccc3C2=O)C(=O)c2ccccc21,79.4%,80%,4.16% (active),58.1%,146%,100%,34.6%,31.6%,2.55% (active),45.4%,39.2%,121%,33.9%,93.8%,54.8%,-0.584% (active),67.6%,76.1%,51.8%,–
COc1cc2c(cc1OCCCOc1cc3c(cc1OC)C(=O)N1CC(F)(F)C[C@H]1C=N3)N=C[C@@H]1CC(F)(F)CN1C2=O,34.7%,49.2%,35.8%,30%,11.3%,-66.6% (active),-33.1% (active),-8.82% (active),-12.1% (active),-30.7% (active),17.8%,14.2%,35.2%,46.2%,0.757% (active),22.8%,-8.37% (active),76.9%,27.7%,–
CCOCCc1c(O)nc(SC)[nH]c1=O,-28.8% (active),121%,92.6%,–,122%,85.7%,113%,116%,112%,94.4%,103%,87.3%,108%,102%,100%,186%,92.9%,96.5%,110%,108
CCOC(=O)NC(Cc1ccccc1)c1ccccc1 (stereo not drawn),99.2%,105%,106%,93.2%,96%,94%,98.1%,85.8%,81.7%,98.2%,104%,106%,106%,108%,103%,119%,102%,98.2%,99.6%,–
